Test results published in PubChem BioAssay (EPA / NIEHS).
The source holds several records for some structures; these can differ, active in one and inactive in another. Calls of active or inactive are those of the source. The calls were made as follows: active = hit-call score of the fitted dose curve at least 0.9, where 1 is the maximum; inactive = score below 0.9.

Assay: APR_HepG2_MitoticArrest_1hr: Apredica 1-hour HepG2 Assay for Mitotic Arrest (AID 2282672)
Conditions: high-content imaging, actives raise or lower the signal
Experimental: APR_HepG2_1hr is a cell-based, multiplexed-readout assay that uses HepG2, a human liver cell line, with measurements taken at 1 hour after chemical dosing in a 384-well plate.APR_HepG2_MitoticArrest_1hr is one of 10 assay component(s) measured or calculated from the APR_HepG2_1hr assay. It is designed to make measurements of cell phenotype, a form of morphology reporter, as detected with fluorescence intensity signals by HCS Fluorescent Imaging technology.Data from the assay component APR_HepG2_MitoticArrest_1hr was analyzed into 1 assay endpoint. This assay endpoint, APR_HepG2_MitoticArrest_1hr, was analyzed with bidirectional fitting relative to DMSO as the negative control and baseline of activity. Using a type of morphology reporter, measures of protein for gain or loss-of-signal activity can be used to understand the signaling at the pathway-level as they relate to the gene . Furthermore, this assay endpoint can be referred to as a primary readout, because this assay has produced multiple assay endpoints where this one serves a signaling function. To generalize the intended target to other relatable targets, this assay endpoint is annotated to the cell cycle intended target family, where the subfamily is arrest.
Cells were treated with dimethyl sulfoxide (DMSO) as a solvent control at a final concentration of 0.5% v/v or with compounds in DMSO with a resulting final DMSO concentration of 0.5% v/v. Compound treatment was done at concentrations of 0.39, 0.78, 1.56, 3.12, 6.24, 12.5, 25, 50, 100, and 200 uM in duplicate on each plate. Cells were treated with compounds for 1, 24, or 72 hr. Carbonyl […] m-chloro-phenylhydrazone (CCCP) and taxol were used as positive controls for mitochondrial function and cytoskeletal stability, respectively; DMSO served as the negative control for this experiment. Cells were fixed by the direct addition of 50 uL formaldehyde in Hank's Balanced Salt Solution (HBSS) to a final concentration of 3.7%. After incubation in the fixation medium for 30 min at room temperature (293-298 K), cells were rinsed twice with HBSS and treated with cell permeabilization buffer (16 uL of 0.5% Triton X-100) for 10 min at room temperature (293-298 K) before labeling. For mitochondrial membrane potential and mitochondrial measurements, pre-fixed cells were incubated with 50 uL of MitoTracker Red CMXRos (Invitrogen) at a concentration of 250 nM for 30 min before fixation. In the remaining cases, post-fixed cells were labeled by incubation with a multiplexed mixture of primary antibodies in HBSS for 60 min at room temperature (293-298 K) to detect immunoreactivity of c-Jun (1:500), phospho-histone H3 (1:100), phospho-histone H2A.x (1:200), p53 (1:400), alpha-tubulin (1:200) and Hoechst 33342 (2 ug/mL). Cells were labeled for multiplexed imaging on two separate plates: a) Hoechst 33342, MitoTracker Red, phospho-histone H3, and alpha-tubulin, and b) Hoechst 33342, phospho-histone H2A.x, and c-Jun. A final rinse with HBSS (50 uL) was performed before analysis. The primary and secondary antibodies for the proteins were phospho-histone H3 (rabbit anti-phospho-histone H3 and FITC-donkey anti-rabbit IgG), phospho-histone H2A.x (mouse anti-phospho-histone H2A.x and FITC-donkey anti-mouse IgG), c-Jun (rabbit anti-phospho-c-Jun and Cy3-donkey anti-rabbit IgG), p53 (sheep anti-p53 and Cy5-donkey anti-sheep IgG), alpha-tubulin (mouse anti-alpha-tubulin and Cy5-donkey anti-mouse IgG). These antibodies are available as the CellCiphr HepG2 assay kit (Millipore).Digital images of each well were captured using a Cellomics ArrayScan VTI (Thermo Scientific Cellomics) (0.8 NA objective, 0.63x optical coupler, and XF-93 filter set) at 20x magnification. The images were acquired using the autofocus feature of the ArrayScan instrument, which entails the following steps. First, the camera focuses on channel 1 (Hoechst 33342), where nuclei are identified. Second, a Z offset of 1 um is used for capturing mitochondria (MitoTracker Red). […]

Row | Compound | outcome | AC50
1 | Cc1cc(Cl)ccc1OCC(=O)O | inactive | 
2 | CCCCNC(=O)OCC#CI | inactive | 28.8 µM (active)
3 | C=CCC1=C(C)[C@@H](OC(=O)[C@@H]2[C@@H](C=C(C)C)C2(C)C)CC1=O | inactive | 
4 | CCNc1nc(Cl)nc(NCC)n1 | inactive | 
5 | CCCCOC(=O)c1ccccc1C(=O)OCCCC | inactive | 
6 | CCON=C(CC)C1=C(O)CC(c2c(C)cc(C)cc2C)CC1=O (stereo not given) | inactive | 
7 | COc1nc(C)nc(NC(=O)NS(=O)(=O)c2ccccc2CCC(F)(F)F)n1 | inactive | 
8 | CCOC(=O)C(Cl)Cc1cc(-n2nc(C)n(C(F)F)c2=O)c(F)cc1Cl (stereo not given) | inactive | 
9 | COc1nc(C)nc(NC(=O)NS(=O)(=O)c2ccccc2Cl)n1 | inactive | 
10 | Fc1ccc(Oc2ccnc3cc(Cl)cc(Cl)c23)cc1 | inactive | 
11 | CCOP(=S)(OCC)SCn1c(=O)oc2cc(Cl)ccc21 | inactive | 
12 | CO/C=C(/C(=O)OC)c1ccccc1Oc1cc(Oc2ccccc2C#N)ncn1 | inactive | 
13 | CCNc1nc(Cl)nc(NC(C)C)n1 | inactive | 
14 | CC1=C(C(=O)Nc2ccccc2)SCCO1 | inactive | 
15 | O=C(O)c1nc(Cl)ccc1Cl | inactive | 
16 | CCc1nn(C)c(C(=O)NCc2ccc(C(C)(C)C)cc2)c1Cl | inactive | 
17 | COC(=O)c1ccccc1C(=O)OC | inactive | 
18 | CNC(=O)ON=CC(C)(C)SC | inactive | 
19 | C=CC1(C)OC(=O)N(c2cc(Cl)cc(Cl)c2)C1=O (stereo not given) | inactive | 
20 | CCOc1cc(Oc2ccc(C(F)(F)F)cc2Cl)ccc1[N+](=O)[O-] | inactive | 

Row | Compound | outcome | AC50
21 | COc1ccc(C(c2ccc(OC)cc2)C(Cl)(Cl)Cl)cc1 | inactive | 
22 | CCCN(CCC)c1c([N+](=O)[O-])cc(S(N)(=O)=O)cc1[N+](=O)[O-] | inactive | 
23 | COC(=O)C=C(C)OP(=O)(OC)OC | inactive | 
24 | C#CCOS(=O)OC1CCCCC1Oc1ccc(C(C)(C)C)cc1 (stereo not given) | inactive | 
25 | CC(Oc1ccc(Cl)cc1Cl)C(=O)O (stereo not given) | inactive | 
26 | COC(=O)N(OC)c1ccccc1COc1ccn(-c2ccc(Cl)cc2)n1 | inactive | 
27 | CNC(=S)S | inactive | 
28 | CON(C)C(=O)Nc1ccc(Cl)c(Cl)c1 | inactive | 
29 | CCOC(=O)CC(SP(=S)(OC)OC)C(=O)OCC (stereo not given) | inactive | 
30 | Cc1c(F)c(F)c(COC(=O)C2C(/C=C(\Cl)C(F)(F)F)C2(C)C)c(F)c1F (stereo not given) | inactive | 
31 | CS/C(C)=N/OC(=O)N(C)SN(C)C(=O)O/N=C(\C)SC |  | 29.7 µM (active)
32 | N#Cc1cc(Br)c(O)c(Br)c1 | inactive | 
33 | N#CC(CCc1ccc(Cl)cc1)(Cn1cncn1)c1ccccc1 (stereo not given) | inactive | 
34 | O=C(O)COc1nc(Cl)c(Cl)cc1Cl | inactive | 
35 | COP(N)(=O)SC (stereo not given) | inactive | 
36 | CC(C)(C)c1ccc(CSc2cnn(C(C)(C)C)c(=O)c2Cl)cc1 | inactive | 
37 | CN(C)C(=S)SSC(=S)N(C)C | inactive | 
38 | N#Cc1nn(-c2c(Cl)cc(C(F)(F)F)cc2Cl)c(N)c1S(=O)C(F)(F)F (stereo not given) | inactive | 
39 | COc1cnc(OC)n2nc(NS(=O)(=O)c3c(OCC(F)F)cccc3C(F)(F)F)nc12 | inactive | 
